Screens as filed in PubChem.
Rows were chosen to be rich in hits. Some 5.9% of all compounds tested hit in one or more screens of this group.
RORgamma inh – blocks mouse ROR gamma transcriptional activity; P51450; Drosophila S2 Gal4-RORgamma UAS-luciferase reporter, 20 h; Potency, µM (doses to about 53.6 µM), usual class: inhibitors; 310,000 tested, 5.4% active; AID 2551; note: nearly all actives have a fitted effect of over 60% in size
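Schneider cells (Drosophila), stable Gal4 DBD–ROR gamma + UAS-luc; 1 hr cmpd preincubation; Cu2+ induction 700 uM final; 20 hr ambient; luminescence.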
VP16 counter – Gal4-VP16 reporter inhibition counter-screen. 310,000 tested, 3.5% active. Drosophila S2 Gal4-VP16 UAS-luciferase, luminescence, 20 h. Potency, µM (doses to about 53.6 µM), usual class: inhibitors. AID 2546;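 note: Gal4-VP16 expression switched on by copper sulfate through the metallothionein promoter; nearly all actives have a fitted effect of over 50% in size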
GLP-1R agonist – activates the human GLP-1 receptor | P43220 | HEK293 GLP-1R CRE-luciferase, luminescence, 4-6 h; cells express a hypersensitive GLP-1R form | Potency, µM (series often up to 45.6 µM), hits mostly activators | 380,000 tested, 0.007% active | AID 624172
Target sequence (P43220 whole entry, looked up): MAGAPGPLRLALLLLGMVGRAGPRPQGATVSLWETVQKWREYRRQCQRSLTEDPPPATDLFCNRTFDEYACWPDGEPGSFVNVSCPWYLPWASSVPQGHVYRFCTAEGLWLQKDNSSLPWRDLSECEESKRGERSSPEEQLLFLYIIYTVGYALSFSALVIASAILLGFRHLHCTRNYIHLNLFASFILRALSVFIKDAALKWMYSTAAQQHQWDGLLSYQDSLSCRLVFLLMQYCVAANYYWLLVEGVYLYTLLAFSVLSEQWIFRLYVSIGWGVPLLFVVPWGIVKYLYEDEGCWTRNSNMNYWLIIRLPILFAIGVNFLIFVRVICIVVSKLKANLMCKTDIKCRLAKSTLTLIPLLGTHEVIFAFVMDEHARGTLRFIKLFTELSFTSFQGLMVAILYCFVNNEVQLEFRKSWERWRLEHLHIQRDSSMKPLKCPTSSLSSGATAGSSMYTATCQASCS
HEK293 tox – cytotoxicity counter-screen for GLP-1 receptor inverse agonists; HEK293 cAMP-luciferase reporter cells, luminescence, 24 h; Potency, µM (doses to about 38.3 µM), actives largely listed as inhibitors; 410,000 tested, 0.13% active;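 note: loss of luciferase light is scored as toxicity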
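Seeding density was 200 cells/uL; after overnight-length (12 h) culture, 23 nL compounds went on for 24 h at 37 °C. Readout used a luciferase detection reagent, luminescence taken after 12 min at room temperature.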
GLP-1R inv ag – GLP-1 receptor (human) inverse agonism; 410,000 tested, 1.6% active; Potency, µM (top dose mostly 38.3 µM), usual class: inhibitors; AID 624417; HEK293 GLP-1R CRE-luciferase, luminescence, 24 h; GLP-1R form is constitutively active; P43220; note: nearly all actives have a fitted effect of over 55% in size
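Constitutively active GLP-1R drives a cAMP-responsive luciferase in stably transfected HEK293 cells; test compounds are added after overnight (12 h) attachment and left 24 hr, and signal loss in luminescence marks inhibition.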
Of the large screens only hits and unclear results are named; the others gave an inactive call. Calls come from the whole dose curve; as a rule, active = well fitted curve in the direction sought with a large enough effect; inconclusive = small, poorly fitted or top-dose-only effect, or another doubt; inactive = no such curve, though single readings can be large; an effect the other way counts as inactive or inconclusive.

Cc1cc(C(=O)NNC(=S)NCC(C)C)no1	RORgamma inh 7.9µM
CCOC(=O)C1=C(C)NC(C)=C(C(=O)OC)C1c1ccco1 (centres undefined)	none
COc1cc(C(=O)CCN2CCC(c3ccccc3)C2)cc(OC)c1OC (centres undefined)	RORgamma inh 16µM, VP16 counter inconclusive, HEK293 tox inconclusive, GLP-1R inv ag inconclusive
CN1CCN(C(c2ccccc2)c2ccccc2)CC1	VP16 counter inconclusive, GLP-1R inv ag inconclusive
O=C(CCCSc1nc2ccccc2[nH]1)NC(c1ccccc1)c1ccccc1	GLP-1R inv ag 8.9µM
NC(N)=NCCC[C@H](NC(=O)[C@H](Cc1ccccc1)NC(=O)[C@@H]1CCCN1C(=O)[C@H](CO)NC(=O)[C@H](Cc1ccccc1)NC(=O)CNC(=O)[C@@H]1CCCN1C(=O)[C@@H]1CCCN1C(=O)[C@@H](N)CCCN=C(N)N)C(=O)O	none (no result: GLP-1R agonist, HEK293 tox, GLP-1R inv ag)
O=NCc1ccc([N+](=O)[O-])o1	none (no result: HEK293 tox, GLP-1R inv ag)
Cc1ccsc1/C=N/Nc1nc(Cl)c(Cl)cc1Cl	none
COc1ccc(/C(C)=N/OC/C(O)=C(\C#N)c2nc3ccccc3[nH]2)cc1OC	RORgamma inh 10µM
Fc1ccccc1OCCn1c(=S)[nH]c2ccccc21	RORgamma inh 5.6µM, VP16 counter 4.5µM, HEK293 tox inconclusive, GLP-1R inv ag inconclusive
CCCCc1c(C)nn(-c2nnc3c4ccccc4n(CC)c3n2)c1C	RORgamma inh 1.8µM, VP16 counter 4µM, HEK293 tox 10µM, GLP-1R inv ag 10µM
CCOc1ccc(NC(=S)NN(C)C(=S)Nc2ccc(OCC)cc2)cc1	RORgamma inh 7.9µM, VP16 counter inconclusive, HEK293 tox inconclusive, GLP-1R inv ag inconclusive
O=C(NCC1CC1)c1onc(CSc2ccc(F)cc2)c1C(=O)NCC1CC1	GLP-1R inv ag inconclusive (no result: RORgamma inh, VP16 counter)
COc1ccc([N+](=O)[O-])cc1Nc1c2ccccc2nc2ccccc12	RORgamma inh inconclusive, VP16 counter inconclusive, HEK293 tox inconclusive, GLP-1R inv ag inconclusive
COc1ccc2cc(CNc3ccc(C)cc3)c(=O)n(CC(=O)Nc3cccc(Cl)c3C)c2c1	none (no result: RORgamma inh, VP16 counter)
O=C(CC1CC2CCC1C2)Nc1nc(-c2ccccn2)cs1 (centres undefined)	RORgamma inh 3.2µM, VP16 counter 13µM, HEK293 tox inconclusive
O=C(CCCCn1c(=O)c2ccccc2n(Cc2cccc(Cl)c2)c1=O)NCc1ccc2c(c1)OCO2	none (no result: RORgamma inh, VP16 counter)
COc1ccc(C/C(O)=C(\C#N)c2nc3ccccc3[nH]2)cc1OC	RORgamma inh 11µM
C=CCn1c(-c2ccco2)n[nH]c1=S	RORgamma inh 10µM, VP16 counter inconclusive
Cc1cccc(NNC(=S)Nc2c(C)cccc2C)c1	RORgamma inh 3.98µM, VP16 counter 3.16µM, HEK293 tox inconclusive, GLP-1R inv ag 3.16µM
CSCC[C@H](NC(=O)[C@@H](NC(=O)[C@H](CCC(=O)O)NC(=O)[C@H](CCSC)NC(=O)[C@H](CC(N)=O)NC(=O)[C@H](CCC(=O)O)NC(=O)[C@H](CC(N)=O)NC(=O)[C@H](CO)NC(=O)[C@H](C)N)[C@@H](C)O)C(=O)O	none (no result: GLP-1R agonist, HEK293 tox, GLP-1R inv ag)
O=C(CCc1ccccc1)NC(c1cccs1)c1cc(Cl)c2cccnc2c1O (centres undefined)	RORgamma inh 0.63µM, VP16 counter 0.79µM, GLP-1R inv ag inconclusive
COc1ccc(C2CC(O)(c3ccccc3)Oc3c(C)ccc(C)c32)cc1 (centres undefined)	RORgamma inh inconclusive, VP16 counter 13µM
C/C(=N/NC(=O)c1cc2ccccc2cc1O)C1C(=O)c2ccccc2C1=O	RORgamma inh inconclusive, VP16 counter 18µM, HEK293 tox inconclusive, GLP-1R inv ag inconclusive
Cc1ccc(NC(=O)CSc2nc3nccnc3c(=O)n2CCc2c[nH]c3ccccc23)cc1C	none (no result: RORgamma inh, VP16 counter, GLP-1R agonist)
COc1cc2ccccc2cc1C(=O)Nc1ccc(Cc2ccncc2)cc1	none
CCc1ccc2[nH]c3nc(SCC(=O)NNC(=O)c4ccc(C(C)(C)C)cc4)nnc3c2c1	RORgamma inh 13µM
CCc1c(O)c(/C(C)=N\O)c(=O)n(-c2ccccc2)c1-c1ccccc1	RORgamma inh inconclusive, VP16 counter 35µM
CCCCN(C)CCNC(=O)c1cc2c(-c3ccccc3F)nn(C)c2s1	GLP-1R inv ag 10µM
CCCc1cc(-n2ccnc2C)n2c(nc3ccccc32)c1C#N	none (no result: RORgamma inh, VP16 counter)
COc1ccc2c(Cl)c(C(=O)N/N=C/c3c(C)[nH]c4ccccc34)sc2c1	GLP-1R inv ag inconclusive
COc1ccc(CCNC(=O)c2ccc3c(c2)N=C(C)c2ccccc2S3)cc1OC	none (no result: RORgamma inh, VP16 counter)
CC(C)CCNC(=O)c1onc(CSc2ccc(F)cc2)c1C(=O)NCCC(C)C	GLP-1R inv ag inconclusive (no result: RORgamma inh, VP16 counter)
COC(=O)c1[nH]c2ccc(C)cc2c1NC(=O)CN1CCN(c2ccccc2)CC1	RORgamma inh inconclusive, VP16 counter 11µM, HEK293 tox inconclusive, GLP-1R inv ag 10µM
COc1cc(C#N)ccc1OC(=O)Cc1cc(OC)c(OC)c(OC)c1	none
CC(C)(c1cc(Br)c(OCC(Br)CBr)c(Br)c1)c1cc(Br)c(OCC(Br)CBr)c(Br)c1 (centres undefined)	none (no result: GLP-1R agonist, HEK293 tox, GLP-1R inv ag)
O=C(c1cc(C(F)(F)F)cc(C(F)(F)F)c1)N1CCC[C@@]2(CCN(Cc3ccncc3)C2)C1	none (no result: GLP-1R agonist, HEK293 tox, GLP-1R inv ag)
CCc1ccc(N2C=C(C(=O)OC)C(c3cccc4ccccc34)C(C#N)=C2N)cc1 (centres undefined)	GLP-1R inv ag 1µM (no result: RORgamma inh, VP16 counter, GLP-1R agonist)
Cc1ccccc1CSc1ncc(CO)n1Cc1ccc(F)cc1	none (no result: RORgamma inh, VP16 counter)
Cc1ccc(NCc2ccc(O)c3ncccc23)cc1C	VP16 counter inconclusive
COc1ccc(C)cc1Nc1n[n+](-c2ccccc2)c(-c2cc(OC)c(OC)cc2Br)s1	RORgamma inh 10µM, VP16 counter inconclusive, HEK293 tox inconclusive, GLP-1R inv ag inconclusive
Nc1cccc2c1C(=O)N(CCOc1ccccc1F)C2=O	RORgamma inh 8.9µM, VP16 counter inconclusive, GLP-1R inv ag inconclusive
Cc1ccc(C2CC(=O)Oc3ccc(O)cc32)cc1 (centres undefined)	none (no result: GLP-1R agonist, HEK293 tox, GLP-1R inv ag)
CSCCC(NS(=O)(=O)c1ccc(Cl)cc1)C(=O)OCC(=O)c1c(C)[nH]c2ccccc12 (centres undefined)	RORgamma inh inconclusive, VP16 counter 16µM, GLP-1R inv ag inconclusive
CSc1cc(-c2ccc(Cl)cc2)c(C(=O)NC(C)C)s1	GLP-1R inv ag inconclusive
Cc1ccc(-n2nc(CO)c(C(=O)NCc3ccccn3)n2)cc1	none (no result: RORgamma inh, VP16 counter, GLP-1R agonist)
O=C(Cn1cc(/C=N/NC(=O)c2ccccc2Br)c2ccccc21)Nc1ccc(F)cc1	GLP-1R inv ag inconclusive
CCCCNC(=O)c1c(CSc2ccc(Cl)cc2)noc1C(=O)NCc1ccccc1	GLP-1R inv ag inconclusive (no result: RORgamma inh, VP16 counter)
CCCN(CC1CC1)C(=S)NC(=O)c1ccccc1C	GLP-1R inv ag inconclusive (no result: RORgamma inh, VP16 counter)
Cc1c(Cl)cccc1NC(=O)CSc1nc(=O)n(Cc2ccccn2)c2c1CCC2	none (no result: RORgamma inh, VP16 counter, GLP-1R agonist)
CCCCOC(=O)c1ccc(Nc2nc3ccc(C)cc3n3cnnc23)cc1	none (no result: RORgamma inh, VP16 counter, GLP-1R agonist)
COc1ccccc1NC(C)=O	none
CCOc1ccccc1/C=N/Nc1cc(C)nc2ccc(C)cc12	VP16 counter inconclusive, GLP-1R inv ag inconclusive
CCOC(=O)CSc1ccc(-c2nc3cc(C)c(C)cc3[nH]2)cn1	RORgamma inh 18µM, VP16 counter inconclusive
Cc1ccc(C(=O)OCC(=O)c2c[nH]c3ccccc23)cc1	none
